Results as given in PubChem BioAssay (NCI).
The panel holds about 83,000 compounds, 20% with a hit somewhere; the sample as a whole holds those more often.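 Interpretation: 100, growth as untreated; towards 0, rising growth inhibition; 0, no net growth; 0 to -100, cell death. Compounds scoring below 10 were considered active.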 Calls of active or inactive are those of the source.

What was measured:
Assay in all cases: NCI-60 one-dose screen, 48 h (100 = growth as untreated, 0 = no growth, -100 = all killed)
SK-MEL-2 melanoma = conditions: 10 µM unless noted
EKVX NSCLC = conditions: 10 µM unless noted
SN12C renal = conditions: 10 µM unless noted
UO-31 renal = conditions: 10 µM unless noted
TK-10 renal = conditions: 10 µM unless noted
ACHN renal = conditions: 10 µM unless noted
CAKI-1 renal = conditions: 10 µM
A498 renal = conditions: 10 µM unless noted
MOLT-4 leukemia = conditions: 10 µM unless noted
SR leukemia = conditions: 10 µM unless noted
OVCAR-5 ovarian = conditions: 10 µM unless noted
OVCAR-4 ovarian = conditions: 10 µM unless noted
SK-OV-3 ovarian = conditions: 10 µM unless noted
IGROV1 ovarian = conditions: 10 µM unless noted
OVCAR-3 ovarian = conditions: 10 µM unless noted
HS 578T breast = conditions: 10 µM unless noted
NCI/ADR-RES ovarian = conditions: 10 µM unless noted
CCRF-CEM leukemia = conditions: 10 µM unless noted
RPMI-8226 leukemia = conditions: 10 µM unless noted
OVCAR-8 ovarian = conditions: 10 µM unless noted

Measured: growth

C#C[C@]1(O)CC[C@H]2[C@@H]3CC=C4c5sc(Nc6cc(OC)ccc6OC)nc5CC[C@]4(C)[C@H]3CC[C@@]21C
inactive: SK-MEL-2 melanoma 31.8% | EKVX NSCLC 42.9% | SN12C renal 49% | UO-31 renal 12.8% | TK-10 renal 84.7% | ACHN renal 36.5% | CAKI-1 renal 28% | OVCAR-5 ovarian 56.7% | OVCAR-4 ovarian 64.3% | IGROV1 ovarian 47.9% | OVCAR-3 ovarian 59.2% | NCI/ADR-RES ovarian 55.6%
active: A498 renal -28.3% | MOLT-4 leukemia -5.93% | SR leukemia 3.13% | SK-OV-3 ovarian 5.82% | HS 578T breast -13.8%

Oc1ccc(CSc2nnc(-c3cnccn3)o2)c2cccnc12
inactive: EKVX NSCLC 19.3% | TK-10 renal 35.3% | CCRF-CEM leukemia 18.1% | MOLT-4 leukemia 16.9% | SR leukemia 20.5% | OVCAR-8 ovarian 15.1% | OVCAR-5 ovarian 36.9% | OVCAR-4 ovarian 36.6% | IGROV1 ovarian 23.4% | OVCAR-3 ovarian 11.9% | HS 578T breast 19% | NCI/ADR-RES ovarian 33%
active: SK-MEL-2 melanoma -2.52% | SN12C renal 7.45% | UO-31 renal 6.71% | ACHN renal 0.457% | CAKI-1 renal 2.13% | RPMI-8226 leukemia 7.74% | SK-OV-3 ovarian 9.11%

COc1ccc2c(c1)c(-c1nnc(N)nc1-c1cn(C)c3ccccc13)cn2C
inactive: SK-MEL-2 melanoma 95.2% | EKVX NSCLC 92.7% | SN12C renal 93.2% | UO-31 renal 70.8% | TK-10 renal 94.1% | ACHN renal 94.5% | CAKI-1 renal 75.7% | CCRF-CEM leukemia 93.9% | MOLT-4 leukemia 94.4% | SR leukemia 84.7% | RPMI-8226 leukemia 105% | OVCAR-8 ovarian 103% | OVCAR-5 ovarian 86.5% | OVCAR-4 ovarian 91.3% | SK-OV-3 ovarian 102% | IGROV1 ovarian 95.1% | OVCAR-3 ovarian 96.8% | HS 578T breast 91.2% | NCI/ADR-RES ovarian 90.5%

O=C(COc1cccc2cccnc12)Nc1ccc(C(=O)/C=C/c2ccc(Cl)cc2)cc1
inactive: SK-MEL-2 melanoma 96.2% | EKVX NSCLC 80.9% | SN12C renal 86% | UO-31 renal 67.7% | TK-10 renal 104% | ACHN renal 94% | CAKI-1 renal 76.2% | CCRF-CEM leukemia 83.3% | MOLT-4 leukemia 67.7% | SR leukemia 61.1% | OVCAR-8 ovarian 94.4% | OVCAR-5 ovarian 105% | OVCAR-4 ovarian 92% | SK-OV-3 ovarian 105% | IGROV1 ovarian 88.8% | OVCAR-3 ovarian 100% | HS 578T breast 98.8% | NCI/ADR-RES ovarian 79.2%
active: RPMI-8226 leukemia 7.02%

COc1ccc(NC(=O)Cn2cc(CN3C(=O)c4ccc([N+](=O)[O-])cc4C3=O)nn2)cc1
inactive: SK-MEL-2 melanoma 112% | EKVX NSCLC 105% | SN12C renal 99.7% | UO-31 renal 88.1% | TK-10 renal 103% | ACHN renal 104% | CAKI-1 renal 87.7% | A498 renal 88.2% | CCRF-CEM leukemia 109% | MOLT-4 leukemia 101% | RPMI-8226 leukemia 102% | OVCAR-8 ovarian 94.2% | OVCAR-5 ovarian 115% | OVCAR-4 ovarian 112% | SK-OV-3 ovarian 93.2% | IGROV1 ovarian 107% | HS 578T breast 106% | NCI/ADR-RES ovarian 100%

O=C1c2c(c3c4cc(O)ccc4oc3c3[nH]c4ccccc4c23)C(=O)N1O
inactive: EKVX NSCLC 66.6% | SN12C renal 17.1% | TK-10 renal 31.1% | OVCAR-5 ovarian 72.5% | OVCAR-4 ovarian 22% | NCI/ADR-RES ovarian 40.7%
active: SK-MEL-2 melanoma -71.6% | UO-31 renal -40.1% | ACHN renal -5.43% | CAKI-1 renal -16.5% | A498 renal -9.95% | CCRF-CEM leukemia 1.62% | MOLT-4 leukemia 4.76% | RPMI-8226 leukemia 4.71% | SK-OV-3 ovarian -17% | IGROV1 ovarian 0.286% | HS 578T breast -8.67%

O=C(Nc1cc(F)cc2cccnc12)c1cnc(N2CCOCC2)cn1
active: OVCAR-3 ovarian 9.55%
inactive: SK-MEL-2 melanoma 96% | EKVX NSCLC 63.6% | SN12C renal 83.5% | UO-31 renal 46.1% | TK-10 renal 61.6% | ACHN renal 34.8% | CAKI-1 renal 64.9% | CCRF-CEM leukemia 28.6% | MOLT-4 leukemia 29.7% | SR leukemia 38.5% | RPMI-8226 leukemia 70.5% | OVCAR-8 ovarian 79.4% | OVCAR-5 ovarian 65.6% | OVCAR-4 ovarian 17.9% | SK-OV-3 ovarian 95.2% | IGROV1 ovarian 25.5% | HS 578T breast 98.3% | NCI/ADR-RES ovarian 78.2%

O=C(COc1ccc(C2SCC(=O)N2c2ccc(F)cc2)cc1)c1ccccc1 (stereo not given)
inactive: SK-MEL-2 melanoma 99.8% | EKVX NSCLC 86.9% | SN12C renal 97.1% | UO-31 renal 78.6% | TK-10 renal 131% | ACHN renal 95.6% | CAKI-1 renal 66% | CCRF-CEM leukemia 95.8% | MOLT-4 leukemia 92.5% | SR leukemia 65.1% | RPMI-8226 leukemia 87.4% | OVCAR-8 ovarian 94.4% | OVCAR-5 ovarian 107% | OVCAR-4 ovarian 110% | SK-OV-3 ovarian 112% | IGROV1 ovarian 86.2% | OVCAR-3 ovarian 114% | HS 578T breast 96.7% | NCI/ADR-RES ovarian 94.2%

COc1cc(C2CC(c3ccc(Nc4nc(NCCO)nc(Nc5ccc(Cl)cc5)n4)cc3)=Nc3c(N)nc(N)nc3N2)cc(OC)c1OC (stereo not given)
inactive: SK-MEL-2 melanoma 75.9% | EKVX NSCLC 109% | SN12C renal 49.9% | UO-31 renal 85.1% | TK-10 renal 95.8% | ACHN renal 79.3% | CAKI-1 renal 53.8% | A498 renal 99.8% | CCRF-CEM leukemia 23.8% | MOLT-4 leukemia 19.9% | RPMI-8226 leukemia 37.5% | OVCAR-5 ovarian 119% | SK-OV-3 ovarian 125% | HS 578T breast 35% | NCI/ADR-RES ovarian 103%

Cn1c(SC(C(=O)Nc2ccc(F)cc2)c2ccccc2)nc2ccccc2c1=O (stereo not given)
inactive: SK-MEL-2 melanoma 104% | EKVX NSCLC 100% | SN12C renal 99.1% | UO-31 renal 88.1% | TK-10 renal 99.1% | ACHN renal 109% | CAKI-1 renal 99.3% | CCRF-CEM leukemia 102% | MOLT-4 leukemia 101% | SR leukemia 96.9% | RPMI-8226 leukemia 98.4% | OVCAR-8 ovarian 99.7% | OVCAR-5 ovarian 111% | OVCAR-4 ovarian 102% | SK-OV-3 ovarian 109% | IGROV1 ovarian 102% | OVCAR-3 ovarian 114% | HS 578T breast 98.8% | NCI/ADR-RES ovarian 109%

CC(c1ccccc1)N1C(=O)/C(=C/c2csc(C#N)n2)SC1=S (stereo not given)
inactive: SK-MEL-2 melanoma 96.2% | EKVX NSCLC 98.5% | SN12C renal 93.3% | UO-31 renal 64.8% | TK-10 renal 119% | ACHN renal 87% | CAKI-1 renal 84.9% | CCRF-CEM leukemia 10.5% | MOLT-4 leukemia 36.5% | SR leukemia 48.9% | RPMI-8226 leukemia 41.8% | OVCAR-8 ovarian 93.4% | OVCAR-5 ovarian 107% | OVCAR-4 ovarian 98.1% | SK-OV-3 ovarian 108% | IGROV1 ovarian 90.9% | OVCAR-3 ovarian 55.5% | HS 578T breast 103% | NCI/ADR-RES ovarian 97.5%

O=C(Nc1ccc(-c2nc(-c3cccc(O)c3)c(-c3ccnc(Br)c3)[nH]2)cc1)c1ccccc1
active: UO-31 renal 1.13% | A498 renal -11.4% | MOLT-4 leukemia -15.8% | SR leukemia -15.2% | SK-OV-3 ovarian -5.97% | HS 578T breast -24.1%
inactive: SK-MEL-2 melanoma 10.3% | EKVX NSCLC 26.7% | SN12C renal 35% | TK-10 renal 49% | ACHN renal 16.5% | CAKI-1 renal 11.3% | OVCAR-8 ovarian 24.3% | OVCAR-5 ovarian 57.7% | OVCAR-4 ovarian 35% | IGROV1 ovarian 25.6% | OVCAR-3 ovarian 31.6% | NCI/ADR-RES ovarian 57.6%

COc1ccc(-c2cc(-c3cccc4ccccc34)n3c(n2)nc2ccccc23)cc1
active: CCRF-CEM leukemia 9.05% | MOLT-4 leukemia 2.23%
inactive: SK-MEL-2 melanoma 79.1% | EKVX NSCLC 74.9% | SN12C renal 36.9% | UO-31 renal 29% | TK-10 renal 43% | ACHN renal 19.7% | CAKI-1 renal 21% | A498 renal 41.5% | RPMI-8226 leukemia 32.7% | OVCAR-8 ovarian 42.1% | OVCAR-5 ovarian 81.1% | OVCAR-4 ovarian 64.8% | SK-OV-3 ovarian 58.4% | IGROV1 ovarian 48.7% | HS 578T breast 55% | NCI/ADR-RES ovarian 54.2%

Oc1ccc(CSc2nnc(-c3ccncc3)n2-c2ccccc2)c2cccnc12
inactive: SK-MEL-2 melanoma 29.7% | EKVX NSCLC 48.2% | SN12C renal 11% | TK-10 renal 34.1% | ACHN renal 14.4% | CAKI-1 renal 15.7% | A498 renal 44% | MOLT-4 leukemia 20.1% | SR leukemia 35.6% | RPMI-8226 leukemia 13.6% | OVCAR-8 ovarian 18.3% | OVCAR-5 ovarian 45.7% | OVCAR-4 ovarian 17% | HS 578T breast 15.4%
active: UO-31 renal 9.11% | SK-OV-3 ovarian 9.36% | IGROV1 ovarian 8.84% | OVCAR-3 ovarian 5.81% | NCI/ADR-RES ovarian 9.52%

CCC(CC)N1C(=O)/C(=c2\sc3n(c2=O)C2C(NN=3)N(CC)C(=O)N2CC)c2ccccc21 (stereo not given)
inactive: SK-MEL-2 melanoma 59.4% | EKVX NSCLC 48.1% | SN12C renal 18.2% | UO-31 renal 39.8% | TK-10 renal 86.5% | ACHN renal 32% | CAKI-1 renal 39.9% | MOLT-4 leukemia 10% | OVCAR-8 ovarian 34.8% | OVCAR-5 ovarian 29.8% | OVCAR-4 ovarian 38.4% | SK-OV-3 ovarian 42.6% | IGROV1 ovarian 23% | HS 578T breast 25.6% | NCI/ADR-RES ovarian 11%
active: A498 renal -17% | SR leukemia 5.6% | RPMI-8226 leukemia 8.29% | OVCAR-3 ovarian 7.62%

COc1ccc2oc3c4[nH]c5ccccc5c4c4c(c3c2c1)C(=O)N(O)C4=O
inactive: SK-MEL-2 melanoma 107% | EKVX NSCLC 97.8% | SN12C renal 94.7% | UO-31 renal 82.2% | TK-10 renal 140% | ACHN renal 97.9% | CAKI-1 renal 80.4% | A498 renal 75.4% | CCRF-CEM leukemia 91.4% | MOLT-4 leukemia 116% | RPMI-8226 leukemia 91.9% | OVCAR-8 ovarian 102% | OVCAR-5 ovarian 109% | OVCAR-4 ovarian 104% | SK-OV-3 ovarian 98.9% | IGROV1 ovarian 94.9% | HS 578T breast 89.9% | NCI/ADR-RES ovarian 101%

CCOc1ccc2nc(NC(=O)Nc3ccccc3C)sc2c1
inactive: SK-MEL-2 melanoma 48.5% | EKVX NSCLC 72% | SN12C renal 58.7% | UO-31 renal 66.3% | TK-10 renal 64.5% | ACHN renal 67% | CAKI-1 renal 60.9% | CCRF-CEM leukemia 47.7% | MOLT-4 leukemia 34.5% | SR leukemia 24.3% | OVCAR-8 ovarian 74.7% | OVCAR-5 ovarian 80.2% | OVCAR-4 ovarian 80.2% | SK-OV-3 ovarian 82.3% | IGROV1 ovarian 49.5% | OVCAR-3 ovarian 20.7% | HS 578T breast 50.5% | NCI/ADR-RES ovarian 22.8%
